The source of these data is PubChem BioAssay (Tox21).

Assay [1] can be described thus: qHTS assay to test for compound auto fluorescence at 535 nm (green) in HEK293 cells (AID 720680). In general terms: Quantitative high-throughput screening tests each substance at several concentrations.
A short description of assay [2]: qHTS assay to test for compound auto fluorescence at 460 nm (blue) in HEK293 cell free culture (AID 720681). Summed up: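 Test compounds were pinned into cell-free culture medium (DMEM with 10% FBS) and fluorescence was read directly at Ex/Em 405/460 nm. Signals were expressed as fluorescence equivalents of triamterene, with DMSO vehicle as control.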
Assay [3] is described as follows: qHTS assay to test for compound auto fluorescence at 535 nm (green) in HEK293 cell free culture (AID 720682). In outline:
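No cells present: wells hold DMEM supplemented with 10% FBS, into which compound or vehicle is pinned. Green emission is then recorded (485 nm excitation, 535 nm emission) and scaled to fluorescein.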

Assay [4] in a line: qHTS assay to test for compound auto fluorescence at 590 nm (red) in HEK293 cell free culture (AID 720683). Summed up:
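Tox21 10K library compounds were pinned into cell-free DMEM with 10% FBS and fluorescence was read at excitation 540 nm. Activity is expressed as Rose Bengal sodium equivalency.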

The nature of assay [5]: qHTS assay to test for compound auto fluorescence at 590 nm (red) in HepG2 cell free culture (AID 720684). In outline: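 Red fluorescence (540 nm excitation, 590 nm emission) was measured after compound transfer into cell-free MEM supplemented with 10% FBS. Values are equivalencies against Rose Bengal sodium.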
Assay [6] can be described thus: qHTS assay to test for compound auto fluorescence at 460 nm (blue) in HepG2 cell free culture (AID 720685). Summed up: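 Compound (23 nL) or DMSO pinned into cell-free MEM with 10% FBS; blue fluorescence read at 405/460 nm excitation/emission, expressed as auto-fluorescence equivalency to triamterene.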
Assay [7] is described as follows: qHTS assay to test for compound auto fluorescence at 535 nm (green) in HepG2 cell free culture (AID 720686).
The nature of assay [8]: qHTS assay to test for compound auto fluorescence at 460 nm (blue) in HepG2 cells (AID 720687). Summed up: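 Cells (2,000/well in MEM with 10% FBS) attached overnight at 37 C, then were exposed to compound or DMSO for 1 hr at 37 C, 5% CO2. Fluorescence read at Ex/Em 405/460 nm, expressed as triamterene-equivalent signal.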
The target of assay [9] is Glucocorticoid receptor (Homo sapiens) (UniProt P04150). In words: qHTS assay to identify small molecule agonists of the glucocorticoid receptor (GR) signaling pathway (AID 720691; active = well fitted activation curve with a large enough effect in the signal ratio in the repeat runs, not every such curve was filed as active; the % refers to the signal ratio). Particulars: GR-bla HeLa, beta-lactamase reporter ratio, 18 h; activation: at 62.4 µM (top of the series). In outline: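 Agonist mode in a HeLa line carrying a GRE-controlled beta-lactamase reporter. Compounds act for 18 h at 37 C before a 2 h room-temperature FRET substrate step and fluorescence reading.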
Chain of Glucocorticoid receptor (Homo sapiens) (P04150 whole entry, looked up): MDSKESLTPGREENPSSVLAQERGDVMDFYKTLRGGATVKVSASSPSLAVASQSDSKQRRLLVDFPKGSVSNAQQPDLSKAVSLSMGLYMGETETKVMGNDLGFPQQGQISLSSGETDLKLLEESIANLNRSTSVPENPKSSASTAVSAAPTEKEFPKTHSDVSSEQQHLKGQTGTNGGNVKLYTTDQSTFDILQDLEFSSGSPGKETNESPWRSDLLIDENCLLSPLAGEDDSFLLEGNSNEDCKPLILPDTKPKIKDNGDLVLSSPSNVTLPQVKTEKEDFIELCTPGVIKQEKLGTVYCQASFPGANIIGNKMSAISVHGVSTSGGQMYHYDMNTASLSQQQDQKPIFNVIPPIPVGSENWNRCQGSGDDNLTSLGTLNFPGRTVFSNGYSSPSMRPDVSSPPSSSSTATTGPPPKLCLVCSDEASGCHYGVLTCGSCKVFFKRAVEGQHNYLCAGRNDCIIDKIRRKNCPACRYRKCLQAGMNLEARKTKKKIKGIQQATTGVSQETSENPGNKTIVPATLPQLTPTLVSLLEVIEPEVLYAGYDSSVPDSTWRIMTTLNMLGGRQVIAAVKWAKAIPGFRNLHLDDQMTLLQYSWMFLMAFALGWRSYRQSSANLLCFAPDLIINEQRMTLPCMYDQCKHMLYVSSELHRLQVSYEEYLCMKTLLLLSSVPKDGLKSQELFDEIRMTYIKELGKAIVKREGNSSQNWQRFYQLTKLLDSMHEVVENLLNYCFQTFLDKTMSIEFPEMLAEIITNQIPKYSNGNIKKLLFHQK

For assay [10] the target is unchanged. In words: qHTS assay to identify small molecule antagonists of the glucocorticoid receptor (GR) signaling pathway (AID 720692; active = well fitted inhibition curve with a large enough effect in the signal ratio in the repeat runs, not every such curve was filed as active; the % refers to the signal ratio). Summed up:
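Cells plated, rested 4 h at 37 C/5% CO2; compounds in DMSO pin-transferred; dexamethasone added to 5 nM final; 18 h at 37 C; B/G FRET substrate added, 2 h room temperature; fluorescence measured.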

Assay [11] can be described thus: qHTS assay to identify small molecule antagonists of the glucocorticoid receptor (GR) signaling pathway - cell viability counter screen (AID 720693). Also: nearly all actives have a fitted effect of over 55% in size.
Assay [12] can be described thus: qHTS assay for identifying genotoxic compounds that show differential cytotoxicity against isogenic chicken DT40 cell lines with known DNA damage response pathways - wild type cell line (AID 743012). Also: nearly all actives have a fitted effect of over 60% in size. Also: potency is read from the fitted curve at half-maximal effect. In outline:
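Cells (DT40 wild type, 300/well) are treated with DMSO-dissolved compounds after a ~0.5 h pre-incubation and kept 40 h at 37 C/5% CO2. Viability is then measured by CellTiter-Glo luminescence following 30 min at room temperature.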

A short description of assay [13]: qHTS assay for identifying genotoxic compounds that show differential cytotoxicity against isogenic chicken DT40 cell lines with known DNA damage response pathways - Rev3 mutant cell line (AID 743014). Also: nearly all actives have a fitted effect of over 55% in size. Also: potency is read from the fitted curve at half-maximal effect.
Assay [14] is described as follows: qHTS assay for identifying genotoxic compounds that show differential cytotoxicity against isogenic chicken DT40 cell lines with known DNA damage response pathways - Rad54/Ku70 mutant cell line (AID 743015). Also: nearly all actives have a fitted effect of over 60% in size. Also: potency is read from the fitted curve at half-maximal effect.
Assay [15] in a line: qHTS assay to identify small molecule antagonists of the androgen receptor (AR) signaling pathway - cell viability counter screen (AID 743033; also: nearly all actives have a fitted effect of over 45% in size).
Assay [16] is described as follows: qHTS assay to identify small molecule antagonists of the androgen receptor (AR) signaling pathway using the MDA cell line - cell viability counter screen (AID 743041; also: nearly all actives have a fitted effect of over 45% in size). In outline: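 MDA-kb2 AR-luc human breast carcinoma cells (MMTV-luciferase, AR/GR responsive) were treated with compounds plus R1881 agonist for 16 h at 37 °C. Viability was read as CellTiter-Fluor fluorescence in the same wells as the reporter assay.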

Unmarked numbers belong to inactive results. Records with an inconclusive call do not appear. Calls of active or inactive are those of the source. Unless noted, calls follow the shape of the dose curve; as a rule, active = well fitted curve in the direction sought with a large enough effect in the repeat runs; inconclusive = weak or mixed curves; inactive = no such curve, though single readings can be large; an effect the other way counts as inactive or inconclusive.
% is scaled to controls: 0 for no effect and ±100 for the full control effect.

For `COC(=O)c1cc(Oc2ccc(Cl)cc2Cl)ccc1[N+](=O)[O-]`, the result in assay [1], in assay [3], in assay [4] and in assay [5] was inactive. Besides, the Potency result in [2], in [6], in assay [7], in [8], in [9] and in assay [10] was “inactive” throughout. The Potency entry in assay [11], in assay [15] and in [16] was “inactive” in each case. In addition, the Potency in assay [12] was 9.69 µM (active); in assay [13] it was 12.2 µM (active); in assay [14], 24.3 µM (active).

Consider `NC(=O)C(Cl)Cl`, for which the outcome in assay [1], in assay [3], in assay [4] and in assay [5] was inactive. Besides, the Potency entry in assay [2], in assay [6], in assay [7], in assay [8], in assay [9] and in [10] was “inactive” in each case. In addition, the Potency result in [11], in assay [12], in [13], in [14], in assay [15] and in [16] was “inactive” throughout.

`COP(=S)(OC)Oc1nc(Cl)c(Cl)cc1Cl`: the result in assay [1], in assay [3], in assay [4] and in assay [5] was inactive. In addition, the Potency result in assay [2], in assay [6], in [7], in assay [8], in assay [9] and in assay [10] was “inactive” in each case. The Potency result in [11], in [15] and in [16] was “inactive” in each case. Moreover, the Potency in [13] was 61.1 µM (active).

As for `COc1cnc(OC)n2nc(NS(=O)(=O)c3c(OCC(F)F)cccc3C(F)(F)F)nc12`, the outcome in [1], in assay [3], in assay [4] and in [5] was inactive. For the same molecule, the Potency entry in assay [2], in [6], in [7], in [8], in assay [9] and in assay [10] was “inactive” throughout. Also, the Potency result in assay [11], in [12], in assay [13], in assay [14], in assay [15] and in assay [16] was “inactive” throughout.

Take `CNC(C)(C)Cc1ccccc1`: the fluorescence, % of fluorescein in [1] was 0.0122% [at 18.6 µM]. Also, the fluorescence, % of fluorescent control in assay [2] is -0.0376% [at 18.6 µM]; in assay [4], -0.277% [at 18.6 µM]; in assay [6], -0.0785% [at 18.6 µM]; in [8], -0.0567% [at 18.6 µM]. Also, the activity change in [3] is 0.136% [at 18.6 µM]. Besides, the fluorescence, % of Rose Bengal in assay [5] was -0.143% [at 18.6 µM]. In addition, the fluorescence, % of fluorescein control in assay [7] was 0.134% [at 18.6 µM]. Further, the Potency entry in assay [9], in assay [10], in assay [11], in [12], in assay [13] and in assay [15] was “inactive” each time.

For the molecule `CCCCC/C=C\C/C=C\C/C=C\C/C=C\CCCC(=O)NCC(=O)O`, the fluorescence, % of fluorescein in [1] is -0.212% [at 3.72 µM]. The fluorescence, % of fluorescent control was -0.0427% [at 3.72 µM] in assay [2], 0.173% [at 3.72 µM] in assay [4], -0.0542% [at 3.72 µM] in assay [6] and -0.108% [at 3.72 µM] in assay [8]. The activity change in assay [3] is 0.0424% [at 3.72 µM]. Further, in assay [5], the fluorescence, % of Rose Bengal is 0.0912% [at 3.72 µM]. In addition, the fluorescence, % of fluorescein control in assay [7] was 0.0024% [at 3.72 µM]. Further, the activation in assay [9] was 0.54% [at 6.9 µM]. Further, the activity change, negative = inhibition in assay [10] was 22.5% [at 7.04 µM]. Also, the viability change, negative = cytotoxic is -8.97% [at 7.04 µM] in assay [11] and -2.98% [at 8.47 µM] in assay [16]. Moreover, the activity change, negative = cytotoxicity in assay [12] is 16.5% [at 8.52 µM]; in assay [14], 4.36% [at 8.55 µM].

Consider `O=P(Cl)(Cl)Cl`, for which the molecule was classed as inactive in assay [1], in assay [3], in assay [4] and in assay [5]. Besides, the Potency result in assay [2], in assay [6], in assay [7], in assay [8], in assay [9] and in assay [10] was “inactive” in each case. Besides, the Potency entry in assay [11], in [12], in assay [13], in assay [15] and in [16] was “inactive” in each case.
